Screens: PubChem BioAssay, National Center for Advancing Translational Sciences (NCATS)
Compounds with a hit are over-represented: about 11% of the library has one in this group of screens.
BAZ2B inh = inhibitors of human BAZ2B bromodomain; AlphaScreen BAZ2B-H3K14Ac peptide displacement; Potency, µM (highest dose often 114 µM), most hits filed as inhibitors; 4.4% of 360,000 active; further: nearly all actives have a fitted effect of over 60% in size
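AlphaScreen luminescence quantifies BAZ2B engagement of H3K14Ac peptide; the protein and biotinylated peptide are both at 50 nM final, buffer PBS pH 7.4 with 0.01% Tween-20, all steps at room temperature.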
JMJD2A Tudor inh = inhibitors of human JMJD2A Tudor domain | AlphaScreen JMJD2A-Tudor / H3K4me3 peptide binding | Potency, µM (titrated, usually from 114 µM), most hits filed as inhibitors | 4.4% of 390,000 active | AID 504339 | O75164; further: nearly all actives have a fitted effect of over 50% in size
Target sequence (O75164 whole entry, looked up, the tested form may be a part): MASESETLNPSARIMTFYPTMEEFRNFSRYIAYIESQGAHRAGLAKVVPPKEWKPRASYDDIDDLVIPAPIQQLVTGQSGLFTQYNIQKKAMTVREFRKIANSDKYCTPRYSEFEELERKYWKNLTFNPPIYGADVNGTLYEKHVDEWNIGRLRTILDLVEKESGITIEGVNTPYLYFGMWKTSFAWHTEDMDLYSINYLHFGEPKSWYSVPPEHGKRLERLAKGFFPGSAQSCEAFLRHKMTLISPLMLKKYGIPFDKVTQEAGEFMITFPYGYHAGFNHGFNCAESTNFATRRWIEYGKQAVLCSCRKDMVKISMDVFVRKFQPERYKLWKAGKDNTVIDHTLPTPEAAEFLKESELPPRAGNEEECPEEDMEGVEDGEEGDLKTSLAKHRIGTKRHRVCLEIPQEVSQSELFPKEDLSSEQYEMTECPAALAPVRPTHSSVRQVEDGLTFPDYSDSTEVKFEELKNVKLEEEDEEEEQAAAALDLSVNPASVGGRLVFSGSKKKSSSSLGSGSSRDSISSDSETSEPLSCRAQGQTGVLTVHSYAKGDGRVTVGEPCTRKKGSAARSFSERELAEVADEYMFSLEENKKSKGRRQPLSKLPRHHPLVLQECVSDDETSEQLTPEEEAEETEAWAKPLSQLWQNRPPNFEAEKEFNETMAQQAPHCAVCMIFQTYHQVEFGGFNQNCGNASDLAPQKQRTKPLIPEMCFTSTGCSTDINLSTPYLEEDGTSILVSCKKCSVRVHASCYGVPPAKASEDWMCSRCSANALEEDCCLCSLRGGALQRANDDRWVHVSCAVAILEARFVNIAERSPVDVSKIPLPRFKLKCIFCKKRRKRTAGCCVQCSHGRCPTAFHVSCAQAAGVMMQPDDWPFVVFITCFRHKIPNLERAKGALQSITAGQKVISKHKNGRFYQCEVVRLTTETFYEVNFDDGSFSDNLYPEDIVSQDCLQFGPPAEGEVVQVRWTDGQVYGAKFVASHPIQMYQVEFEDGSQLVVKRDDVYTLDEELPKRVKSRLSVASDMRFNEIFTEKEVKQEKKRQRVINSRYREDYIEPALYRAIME
G9a block = G9a (human) methyltransferase inhibition; 8.8% of 350,000 active; Q96KQ7; G9a H3K9 monomethylation, AlphaScreen, 2 h; Potency, µM (doses to about 102 µM), most hits filed as inhibitors; further: nearly all actives have a fitted effect of over 75% in size
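G9a (20 nM) preincubated 15 min RT with compounds, then 500 nM biotinylated H3K9 peptide and 20 uM SAM added; 2 h RT reaction. Monomethyl-H3K9 product detected by AlphaScreen with anti-H3K9me1 antibody, streptavidin donor and anti-rabbit IgG acceptor beads.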
HP1b chromo inh = inhibitors of HP1-beta chromodomain binding to methylated histone tails; 0.56% of 390,000 active; AlphaScreen HP1-beta / biotin-H3K9me3 peptide binding; Potency, µM (doses to about 114 µM), hits mostly inhibitors; further: nearly all actives have a fitted effect of over 70% in size
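Compound inhibition of the preformed complex between 50 nM HP1-beta and 50 nM biotinylated H3K9me3 peptide was read by AlphaScreen. Buffer was PBS pH 7.4 with 0.01% Tween-20. Incubations ran 30 min at room temperature, with 10 ug/mL donor/acceptor beads.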
PI5P4K alpha inh = blocks human PI5P4K alpha kinase activity | P48426 | PI5P4Kalpha enzyme, ADP-Glo luminescence, 60 min; stronger effect = lower value | max response, % | 1.2% of 330,000 active; active means max response of -50% or lower; inconclusive means between -30% and -50%; inactive means -30% or higher; further: value at the top dose of about 77 µM
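Compounds were pin-transferred onto PI5P4Kalpha and substrate in HEPES pH 7.4 buffer with EGTA, CHAPS and 5% DMSO. ATP (5 microM final) started the reaction, which ran 60 minutes at room temperature before ADP-Glo detection.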
L3MBTL1 block = inhibitors of human L3MBTL1. 0.66% of 230,000 active. AlphaScreen L3MBTL1–H3K9me1 peptide binding. Potency, µM (titrated, usually from 57.1 µM), most hits filed as inhibitors; further: nearly all actives have a fitted effect of over 60% in size
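First, the protein-peptide complex forms for 30 min at room temperature (L3MBTL1 50 nM, biotinylated H3K9me1 peptide 75 nM). Next, compounds are pin-transferred and incubated 30 min. Finally, AlphaScreen beads are added and read after 30 min.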
Hits are given with their value; ! = not confirmed by another sample; [ ] = remark or other dose. Unless noted, the call rests on the fitted dose curve; in most records, active means well fitted inhibition curve with a large enough effect; inconclusive means small, poorly fitted or top-dose-only effect; inactive means no such curve, though single readings can be large or run the other way.

`CCN(CC)CCC(C)OC(c1ccccc1)c1ccccc1` (stereo not given) gave BAZ2B inh inactive, JMJD2A Tudor inh 25.1µM, G9a block inconclusive, HP1b chromo inh inactive and PI5P4K alpha inh inactive.
Screening CCOCCCn1c(SCC(=O)Nc2ccccc2)nc2ccccc2c1=O returned BAZ2B inh inactive[0.457 µM], JMJD2A Tudor inh inactive, HP1b chromo inh inactive, PI5P4K alpha inh inactive and L3MBTL1 block inactive.
Screening CCOC(=O)C(NCc1ccccn1)(NC(=O)c1cccnc1)C(F)(F)F (stereo not given) returned BAZ2B inh 56.2µM, JMJD2A Tudor inh 63.1µM, G9a block inactive[12.7 µM], HP1b chromo inh inactive and PI5P4K alpha inh inactive.
COCCN1C(=O)C(=O)/C(=C(/O)c2ccc(S(=O)(=O)N3CCCCC3)cc2)C1c1ccc(OC)cc1 (stereo not given) was read as BAZ2B inh inactive, JMJD2A Tudor inh inactive, G9a block 71µM, HP1b chromo inh inactive and PI5P4K alpha inh inactive.
For O=C(CSc1ncnc2nc[nH]c12)c1ccccc1 the results were BAZ2B inh inconclusive, JMJD2A Tudor inh inactive, G9a block inconclusive, HP1b chromo inh inactive, PI5P4K alpha inh inactive and L3MBTL1 block inactive.
For OB(O)c1ccc(Cl)s1 the results were JMJD2A Tudor inh inactive and HP1b chromo inh inactive.
`O=C1C(Cl)=C(Nc2ccc3cn[nH]c3c2)C(=O)c2ccccc21` gave BAZ2B inh 8.91µM, JMJD2A Tudor inh 14.1µM, G9a block inactive, HP1b chromo inh 15.8µM and PI5P4K alpha inh -87.3.
Screening O=C1c2ccccc2NC(c2ccc(-c3cccs3)o2)N1O (stereo not given) returned BAZ2B inh inconclusive, JMJD2A Tudor inh inactive, G9a block inactive[0.501 µM], HP1b chromo inh inactive and L3MBTL1 block inactive.
`O=[N+]([O-])c1cc2oc3c(c2c(C=NCc2ccncc2)c1O)CCCC3` gave BAZ2B inh 35µM, JMJD2A Tudor inh 56µM, G9a block inconclusive, HP1b chromo inh inconclusive, PI5P4K alpha inh -81 and L3MBTL1 block inconclusive.
COc1cccc(CC2(CO)CCCN(Cc3cn[nH]c3-c3cc(C)ccc3C)C2)c1 (stereo not given) was read as BAZ2B inh inactive, JMJD2A Tudor inh inactive, HP1b chromo inh inactive, PI5P4K alpha inh inactive and L3MBTL1 block inactive.
Screening CCN1C(=O)c2ccccc2Sc2ccc(NC(=O)COc3ccc(Cl)cc3)cc21 returned BAZ2B inh inactive, JMJD2A Tudor inh inactive, G9a block inactive and HP1b chromo inh inactive.
Screening COc1ccc(CCNC(=O)C(=O)c2c[nH]c3ccccc23)cc1 returned G9a block inactive.
Screening O=C(Oc1cccc(C(=S)N2CCOCC2)c1)c1ccc([N+](=O)[O-])cc1[N+](=O)[O-] returned BAZ2B inh inconclusive, JMJD2A Tudor inh inactive, G9a block 25.1µM, HP1b chromo inh inconclusive and PI5P4K alpha inh inactive.
Screening CNC(=O)COc1ccc(Nc2nnc(-c3ccc(C)c(S(=O)(=O)NC(C)(C)C)c3)c3ccccc23)cc1 returned BAZ2B inh inactive, JMJD2A Tudor inh inactive, G9a block inconclusive and HP1b chromo inh inactive.
Cc1ccccc1Nc1nc(N)nc(CSCC(=O)Nc2cccc(Br)c2)n1 was read as BAZ2B inh inactive, JMJD2A Tudor inh inactive, G9a block inactive, HP1b chromo inh inactive, PI5P4K alpha inh inactive and L3MBTL1 block inactive.
`O=S(=O)(c1cccc(-c2n[nH]c(=S)n2-c2cccc(C(F)(F)F)c2)c1)N1CCOCC1` gave JMJD2A Tudor inh inconclusive, HP1b chromo inh inactive, PI5P4K alpha inh inactive and L3MBTL1 block inactive.
Cn1c(=O)oc2cc(S(=O)(=O)CCC(=O)Nc3ccccc3)ccc21 was read as BAZ2B inh inactive, JMJD2A Tudor inh inactive, G9a block inactive, HP1b chromo inh inactive and PI5P4K alpha inh inactive.
Cc1c(C(=O)OC2CCCCC2)[nH]c2c1C(=O)CC(c1ccc(C(C)(C)C)cc1)C2 (stereo not given) was read as BAZ2B inh inactive, JMJD2A Tudor inh inactive, G9a block inactive and HP1b chromo inh inactive.
`Cc1ccc(-c2nn3c(-c4ccco4)nnc3c3ccccc23)cc1S(=O)(=O)NCC1CCCO1` (stereo not given) gave BAZ2B inh inactive, JMJD2A Tudor inh inactive, G9a block 20µM, HP1b chromo inh inactive, PI5P4K alpha inh inactive and L3MBTL1 block inactive.
Screening CCCN1CCC(NC(=O)Nc2ccc(Br)cc2)CC1 returned BAZ2B inh inactive, JMJD2A Tudor inh inactive, G9a block 35.5µM, HP1b chromo inh inactive, PI5P4K alpha inh inactive and L3MBTL1 block inactive.
For CCOc1cc(/C=C/C(=O)O)ccc1OCCO the results were BAZ2B inh inactive, JMJD2A Tudor inh 35µM, G9a block inactive, HP1b chromo inh inactive, PI5P4K alpha inh inactive and L3MBTL1 block inactive.
For O=C(NN=Cc1ccc(O)c(O)c1)c1ccccc1 the results were PI5P4K alpha inh inactive.
`N=C1S/C(=C\c2cn[nH]c2-c2ccc(F)cc2)C(=O)N1c1ccccc1F` gave BAZ2B inh inactive, JMJD2A Tudor inh 89µM, G9a block inactive, HP1b chromo inh inactive, PI5P4K alpha inh -70 and L3MBTL1 block inactive.
`CN(CC(=O)Nc1ccc(Cl)c(C(F)(F)F)c1)C(=O)/C=C/c1ccco1` gave BAZ2B inh inactive, JMJD2A Tudor inh inactive, G9a block inactive, HP1b chromo inh inactive, PI5P4K alpha inh inactive and L3MBTL1 block inactive.
`CCNc1nc(-c2ccc(OC(F)F)cc2)c(C)s1` gave BAZ2B inh inactive, JMJD2A Tudor inh inactive, G9a block 40µM, HP1b chromo inh inactive and PI5P4K alpha inh inactive.
CCOC(=O)c1c(NC(=O)CSc2nnc(-c3ccncc3)n2Cc2ccco2)sc(C)c1C was read as BAZ2B inh inconclusive, JMJD2A Tudor inh inconclusive, G9a block 50.1µM and HP1b chromo inh inactive.
COc1ccccc1N1CCN(C(=O)C(=O)c2c(C)n(C)c3ccccc23)CC1 was read as BAZ2B inh inactive, JMJD2A Tudor inh inactive, G9a block inactive, HP1b chromo inh inactive and PI5P4K alpha inh inactive.
`Cn1c(N)c(C(=O)Nc2ccc(-c3ccccc3)cc2)sc1=S` gave BAZ2B inh 50.1µM, JMJD2A Tudor inh 50.1µM, G9a block 8.91µM, HP1b chromo inh inconclusive, PI5P4K alpha inh inactive and L3MBTL1 block inactive.
`CCOC(=O)C1CCN(C(=O)c2nn(-c3ccc(C)cc3)c(=O)c3c2c2ccccc2n3C)CC1` gave JMJD2A Tudor inh inactive, G9a block inactive and HP1b chromo inh inactive.
`COc1ccc(NC2CC(=O)N(c3ccc(C(=O)O)cc3)C2=O)cc1` (stereo not given) gave BAZ2B inh inactive, JMJD2A Tudor inh inactive, G9a block 50µM, HP1b chromo inh inactive, PI5P4K alpha inh inactive and L3MBTL1 block inactive.
For O=C1NC(=O)c2cc(Nc3ccccc3)c(Nc3ccccc3)cc21 the results were G9a block 21µM!.
